Hit rate of the full screen: of about 2,200 compounds, about 1,200 (55%) were called active. So high a share suggests a set chosen from earlier hits. The list shows a part of the results. A number with no mark means an inactive call. Cut-off not given; nearly all actives show IC50 up to about 92 µM.
Assay: counter assay for TAg ATPase ADP read-out – biochemical, ADP-Hunter, fluorescence, counter-screen (AID 2501);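 further: purified T antigen ATPase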;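 on inhibition: 0% = enzyme with vehicle and 100% = reference inhibitor wells; higher means more inhibition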
Conditions: series mostly up to 100 µM; inhibition: at the top concentration
For `Cc1ccc(S(=O)(=O)N2CCN(CC(=O)N/N=C\c3ccc(O)c(O)c3)CC2)cc1`, the IC50 was 3.2 µM (active). In the case of `C=CCc1ccc(OCCN2CCc3ccccc3C2)c(OC)c1`, the IC50 is reported as “inactive”. For `CCN(CC)c1ccc(NC(=O)c2cccnc2)c(C)c1`, the IC50 was 6.37 µM (active). With `Oc1ccc(Nc2nc(Cl)nc(NCc3ccco3)n2)cc1` the IC50 was 6.71 µM (active). In the case of `COc1cc(/C=N/NC(=O)Cn2nnc3ccccc32)ccc1O`, the IC50 is reported as 2.86 µM (active). For `Cc1c(NC(=O)CCC2CCCCC2)cc(C(=O)N2CCOCC2)cc1[N+](=O)[O-]`, the “inhibition” value was -18.6%. For `CCOc1cc(C(c2c(C)[nH][nH]c2=O)c2c(C)[nH][nH]c2=O)ccc1OC(=O)c1cccc([N+](=O)[O-])c1`, the IC50 was 28.9 µM (active). For `O=C(c1cccc(-c2ccc(O)cc2)c1)N1CCOCC1`, the IC50 was 4.07 µM (active). With `O=C1C=C(Nc2ccc(O)cc2)CC(c2ccco2)C1` (stereo unspecified) the IC50 was 3.1 µM (active). With `O=C(O)C(Cc1ccccc1)N1C(=O)/C(=C/C=C/c2ccco2)SC1=S` (stereo unspecified) the “inhibition” value was -0.25%. With `CC(=O)Nc1sc(N/N=C\c2ccco2)nc1-c1cccs1` the IC50 was 74 µM (active). For `O=C(O)/C=C/C(=O)c1ccc2c(c1)CCc1ccccc1-2`, the “inhibition” value was 22.5%. With `Cc1nn(-c2cccc(Cl)c2)c2nc(-c3ccco3)cc(C(=O)O)c12` the “inhibition” value was -1.99%. For `CCn1c(Cc2ccccc2)nnc1SCC(=O)Nc1ccc(N2CCOCC2)c(Cl)c1`, the “inhibition” value was -5.22%. In the case of `O=C(COc1cccc(C(F)(F)F)c1)N1CCN(c2ccc(O)cc2)CC1`, the IC50 is reported as 15.1 µM (active). For `Oc1ccc(/C=N/Nc2cc(N3CCCC3)nc(N3CCCC3)n2)cc1O`, the IC50 was 31.9 µM (active). With `CSc1nc(-c2ccco2)nn1S(C)(=O)=O` the “inhibition” value was -7.36%. For `COc1ccc(CCNC(=O)CSc2nncs2)cc1`, the “inhibition” value was -4.58%. With `CSc1nc(Cl)cc(Nc2ccc(O)cc2)n1` the IC50 was 11.3 µM (active). In the case of `Cc1cccc(C)c1NC(=S)Nc1ccccc1C(=O)NCc1ccco1`, the “inhibition” value is reported as 8.4%. With `CN1CCC(=C(c2ccccc2)c2ccc(Br)cc2)CC1` the “inhibition” value was 26.6%. With `CCCSc1nc(O)c(C(c2ccc(OC)c(O)c2)c2c(O)nc(SCCC)n(C)c2=O)c(=O)n1C` the “inhibition” value was -8.35%. In the case of `COc1cc(/C=C(\C#N)C(=O)c2ccc(O)c(O)c2)cc(I)c1O`, the IC50 is reported as 12.3 µM (active). In the case of `Oc1cccc2cnccc12`, the IC50 is reported as 5.53 µM (active). For `COc1cccc(C(=O)N(Cc2cc3cc(C)ccc3[nH]c2=O)C(C)C)c1`, the “inhibition” value was -6.8%. With `CCOC(=O)c1cnc(Nc2nc3ccccc3o2)nc1CSC(=S)N1CCCCC1` the “inhibition” value was -19.6%. In the case of `COc1ccc(N2CCN(c3cc(=O)n(Cc4ccc(F)cc4)c(=O)[nH]3)CC2)cc1`, the “inhibition” value is reported as 12%. In the case of `O=C(CC(Sc1ccc(Br)cc1)C(=O)O)c1ccc(Br)cc1` (stereo unspecified), the “inhibition” value is reported as 28.3%. In the case of `Cc1ccc(CNc2ccc3c(c2)ncn3C(C)C)cc1`, the IC50 is reported as 12.7 µM (active). In the case of `COc1cc(/C=N/n2c(-c3n[nH]c4c3CCC4)n[nH]c2=S)cc(OC)c1O`, the IC50 is reported as 8.78 µM (active). For `CN1C(=O)/C(=C/c2ccc(-c3ccccc3[N+](=O)[O-])o2)SC1=Nc1ccc(Cl)c(C(=O)O)c1`, the IC50 was 92.5 µM (active). In the case of `C=CCOc1ccc(CNc2ccc3[nH]c(=O)[nH]c3c2)cc1OCC`, the IC50 is reported as 3.26 µM (active). With `CC(NCC(=O)Nc1cc(S(=O)(=O)N2CCCCCC2)ccc1Cl)c1ccccc1` (stereo unspecified) the “inhibition” value was -3.95%. For `Cc1cc(C)c(S(=O)(=O)c2ccccc2Cl)c(Cl)n1`, the “inhibition” value was 3.15%. With `COc1ccc(N2CCC(CNC(=S)Nc3c(C)cc(C)cc3C)C2)cc1` (stereo unspecified) the IC50 was 12.1 µM (active). In the case of `O=Nc1ccc(NOC(=O)c2ccccc2Br)cc1`, the IC50 is reported as 22.1 µM (active). In the case of `O=c1c(-c2ccc(O)cc2)coc2cc(OC3OC(CO)C(O)C(O)C3O)ccc12` (stereo unspecified), the IC50 is reported as 12.9 µM (active). For `CC[N+]1(CC(O)COC2CC(C)CC(C)(C)C2)CCOCC1` (stereo unspecified), the “inhibition” value was -12.7%. For `O=C(O)c1ccc(Nc2cc(Cl)c3nonc3c2[N+](=O)[O-])cc1`, the “inhibition” value was -10.8%. With `Cc1ccc(/C=C2/SC(=O)NC2=S)o1` the IC50 was 4.25 µM (active). In the case of `Cc1cs/c(=N\N=C\c2ccc(O)cc2)n1Cc1ccco1`, the IC50 is reported as 5.01 µM (active). With `CN(C)c1ccc(CNc2ccc3c(c2)ncn3C)cc1` the IC50 was 13.5 µM (active). For `CN=c1scc(-c2ccco2)n1/N=C/c1ccc(O)c(O)c1`, the IC50 was 8.2 µM (active). For `O=C(NC(=S)Nc1cccc(S(=O)(=O)NC2=NCCC2)c1)c1cc(-c2ccco2)nc2ccccc12`, the “inhibition” value was 9.2%. `NNC(=O)c1ccc(CN2CCCCC2)o1` gave an inhibition of 2.18% [at 50 µM]. In the case of `CN1/C(=C\C=N\NC(=O)c2ccc(O)cc2)C(C)(C)c2ccccc21`, the IC50 is reported as 8.51 µM (active). For `CCN(CC)c1ccc(/C=N/O)cc1`, the IC50 was 4.69 µM (active). In the case of `O=[N+]([O-])c1c(Nc2cccc(O)c2)cc(Cl)c2nonc12`, the “inhibition” value is reported as -22%. In the case of `OCCNc1nc(Nc2ccc(O)cc2)nc2ccccc12`, the IC50 is reported as 2.57 µM (active). For `Cc1ccc(-c2cc(-c3ccco3)c(C#N)c(=O)[nH]2)cc1`, the “inhibition” value was -5.39%. With `CN1CCN(S(=O)(=O)c2ccc3c(c2)NC(=O)C2CCCN32)CC1` (stereo unspecified) the “inhibition” value was -7.97%.

— PubChem BioAssay AID2501 (Southern Research Specialized Biocontainment Screening …, 2010)
